Screening data deposited in PubChem BioAssay by National Center for Advancing Translational Sciences (NCATS).
UDG counter – Primary qHTS assay for inhibitors of Activation Induced Cytidine Deaminase (AID): UDG Counterscreen signal; Potency, µM (top dose mostly 115 µM), for inactives: at the highest dose activity change, negative = inhibition, most hits filed as inhibitors; FRET deamination/UDG coupled assay, UDG read, 4 h; 91,000 compounds, 0.14% hits; note: nearly all actives have a fitted effect of over 65% in size
AID inh – Primary qHTS assay for inhibitors of Activation Induced Cytidine Deaminase (AID): AID signal; AID deamination FRET fluorescence, UDG-coupled, 4 h; 91,000 compounds, 0.32% hits; Single-stranded DNA cytosine deaminase (Homo sapiens), Q9GZX7; Potency, µM (doses to about 115 µM), actives largely listed as inhibitors; note: nearly all actives have a fitted effect of over 25% in size
Target sequence (Q9GZX7 whole entry, looked up): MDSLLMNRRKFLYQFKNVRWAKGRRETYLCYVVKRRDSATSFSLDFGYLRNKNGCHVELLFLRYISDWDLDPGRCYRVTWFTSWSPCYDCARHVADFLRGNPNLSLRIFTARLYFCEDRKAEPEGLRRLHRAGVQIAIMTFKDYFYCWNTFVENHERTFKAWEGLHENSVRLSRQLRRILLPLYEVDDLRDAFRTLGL
Active calls of the source: *; i = inactive; ? = inconclusive; [ ] = another dose, or the depositor's remark. The list is not random: actives were taken first. Their share in the collection is about 0.47%. Calls come from the whole dose curve; as a rule, active = well fitted curve in the direction sought with a large enough effect; inconclusive = small, poorly fitted or top-dose-only effect, or another doubt; inactive = no such curve, though single readings can be large; an effect the other way counts as inactive or inconclusive. % is set by controls: 0 for no effect and ±100 for the full control effect; potency is the fitted concentration of half-maximal effect.

SMILES	UDG counter	AID inh
CCOC(=O)c1ccc(Oc2c(C(F)(F)F)oc3cc(OC(=O)c4ccccc4)ccc3c2=O)cc1	-1.5%	i
CC(Nc1ccc(S(N)(=O)=O)cc1[N+](=O)[O-])c1ccco1 (centres undefined)	3.0%	i
O=[N+]([O-])c1ccc(Oc2cccc(C(F)(F)F)c2)c2ccncc12	-2.1%	i
COc1cc(OC)cc(C(=O)Nc2ccc3nc(N4CCC(C)CC4)cc(C)c3c2)c1	?	39.8µM*
CCN(CCCNC(=O)c1cc2c(Cl)nc3ccccc3c2s1)Cc1ccccc1	-19.4%	?
COc1cccc(NC(=O)CSc2nc3c([nH]c4ccccc43)c(=O)n2-c2cccc(Cl)c2)c1	-4.5%	i
Cc1ccc(-n2c(SCc3nc(-c4ccccc4C)no3)nnc2-c2ccncc2)cc1C	?	31.6µM*
COc1ccc(-c2nc3c(c(SCC(=O)Nc4cccc(O)c4)n2)Cc2c(CO)cnc(C)c2O3)cc1	-14.9%	44.7µM*
Cc1cc(C)c(C(=O)C(C)OC(=O)c2ccc(CO)cc2)cc1C (centres undefined)	6.0%	i
Cc1ccc(Nc2nc(CN3CCN(S(=O)(=O)c4ccc(F)c(F)c4)CC3)cs2)cc1	-17.4%	i
CN(Cc1cccc(Cl)c1)C(=O)C1CCN(c2ccc(C(F)(F)F)cn2)CC1	-7.7%	i
CC1=C(C(=O)Nc2ccc(C)cc2C)C(c2ccc(C(C)C)cc2)NC(=S)N1 (centres undefined)	-2.1%	i
O=C(/C=C/c1cccc(C(F)(F)F)c1)c1cc(Cl)ccc1Cl	-14.4%	i
Cc1cccc(-c2nc(C#N)c(N3CCN(Cc4ccccc4)CC3)o2)c1	-2.0%	i
C=C(C)Cn1c(N2CCOCC2)nc2c1c(=O)[nH]c(=O)n2C	7.5%	i
C=CCNc1nc(-c2c(N)n(CC(C)C)c(=O)n(C)c2=O)cs1	-2.6%	i
CC(C)c1ccc(OCC(=O)Nc2cc(-c3nc4ncccc4o3)ccc2Cl)cc1	0.8%	i
Cc1ccc(NC(=O)CCN2CCN(CCO)CC2)cc1C	34.4%	i
Cc1noc2ncnc(NCCc3ccccc3)c12	-4.3%	?
Cc1nc2nc(SCC(=O)N(C)Cc3ccccc3)nn2c(C)c1Cc1ccccc1Cl	-15.3%	44.7µM*
COc1ccc(C(=O)c2sc(Nc3ccccc3)c(C(N)=O)c2N)cc1	-4.5%	i
CCOc1ccc(Nc2nc(-c3ccccc3)c(C(=O)Nc3cccnc3)s2)cc1	-5.4%	i
CCN(CC)S(=O)(=O)c1cc(-c2nnc(Nc3ccc(OC)c(C(N)=O)c3)c3ccccc23)ccc1C	?	35.5µM*
COc1ccc(CCN2CCC(CNC(=O)c3cnn(-c4cccc(Cl)c4)c3C3CCN(C(=O)OC(C)(C)C)CC3)CC2)cc1	-17.1%	35.5µM*
COc1ccc2c(CCNC(=O)CNc3nc(Cl)nc4nc[nH]c34)c[nH]c2c1	18.5%	i
SMILES	UDG counter	AID inh
CCN(CC)c1ccc(/C=N/c2sc(C)c(C)c2C#N)cc1	2.8%	i
CCOc1ccc(Nc2nnc(-n3nc(C)cc3C)c3ccccc23)cc1	79.4µM*	i
O=C(CSc1nnc(-c2ccccc2)o1)N1CCCc2ccccc21	-5.8%	?
Cc1ccn2c(Nc3ccccc3)c(-c3c[nH]c4ccccc34)nc2c1	5.8%	i
Cc1ccc(C)c(N2CCN(CCCNC(=O)c3cnn(-c4ccc(F)cc4)c3C3CCN(C(=O)OC(C)(C)C)CC3)CC2)c1	-28.3%	28.2µM*
N#C/C(=C\c1ccc(-c2ccc(Cl)c(C(=O)O)c2)o1)c1nc2ccccc2[nH]1	-2.4%	28.2µM*
CCc1ccc(CNC(=O)C(CC)n2nc(C)c3c(C)n(-c4ccccc4)nc3c2=O)cc1 (centres undefined)	-20.2%	70.8µM*
CCC(C(=O)NCc1cccc(Br)c1)n1nc(C)c2c(C)n(-c3ccccc3)nc2c1=O (centres undefined)	-19.4%	?
COc1cccc(Nc2nc(N)c(C(=O)c3ccc(OC)c(OC)c3OC)s2)c1	0.0%	i
CCN(CC)C(=O)c1sc2c(c1C)c(=O)n(-c1ccc(Cl)c(Cl)c1)c(=O)n2Cc1cc(=O)n2ccccc2n1	?	89.1µM*
N#Cc1c(N2C(=O)CC(c3ccc4c(c3)OCO4)C3=C2CCCC3=O)sc2c1CCCCC2 (centres undefined)	1.8%	i
CC(C)OCCCNC(=S)NC1CCCC1	-9.2%	i
CC(Oc1ccc(C=Nc2ccc(N3CCOCC3)cc2)cc1)C(=O)O (centres undefined)	-8.2%	i
O=C1CC(c2nc3ccccc3n2CCCCOc2ccccc2)CN1c1ccccc1Cl (centres undefined)	89.1µM*	?
CCN(CC)C(=O)c1sc2c(c1C)c(=O)n(-c1ccc(C)c(C)c1)c(=O)n2Cc1cc(=O)n2ccccc2n1	-12.3%	i
CCOc1ccc(-n2c(SCc3nc(-c4ccc(OC)cc4)no3)nnc2-c2ccncc2)cc1	79.4µM*	?
CC(=O)N1CCc2c(sc3c2c(=O)n(Cc2ccccc2)c(=O)n3Cc2ccccc2F)C1	-18.0%	?
CC(=O)c1ccc(N2CCN(C(=O)C3CCN(S(=O)(=O)c4c(C)noc4/C=C/c4ccc(C)cc4)CC3)CC2)cc1	0.9%	i
O=C(O)c1cc(-n2c(/C=C\c3ccc(F)cc3)nc3ccccc3c2=O)ccc1Cl	89.1µM*	?
CN1CCN(CCNC(=O)c2cnn(-c3cccc(Cl)c3)c2C2CCN(C(=O)OC(C)(C)C)CC2)CC1	-16.0%	i
CNc1oc(-c2ccc(Cl)cc2)nc1S(=O)(=O)c1ccc2c(c1)OCCO2	1.7%	i
CN(C(=O)c1nc(-c2cccc(F)c2)n2c1CCCCC2)c1ccccc1F	-2.1%	i
COC(=O)c1ccc(C(=O)N2CCN(C(c3ccc(F)cc3)c3ccc(F)cc3)CC2)s1	2.1%	i
Cc1cc(OCC(=O)OCCOc2ccccc2)ccc1Cl	1.3%	i
Cc1cc(NC(=O)CSc2nnc3c(Cl)cc(C(F)(F)F)cn23)no1	0.4%	i
SMILES	UDG counter	AID inh
CCc1ccc(-n2c(Cc3ccccc3)nnc2SCc2nc(-c3cccs3)no2)cc1	?	39.8µM*
COc1ccccc1C(=O)Nc1ccc2nc(N3CCC(C)CC3)cc(C)c2c1	-17.6%	?
COc1cccc(CNC(=O)C2CCCN(c3nc4ccccc4n4cccc34)C2)c1 (centres undefined)	-6.3%[57.5 µM]	i
CCOC(=O)c1c(C)oc2nc(C)nc(NC(C)c3ccccc3)c12 (centres undefined)	-14.9%	79.4µM*
CCCCSCC(O)CSc1nc(-c2ccccc2)cc(-c2ccc(C)cc2)c1C#N (centres undefined)	0.2%	i
CCOc1ccccc1NC(=O)CSc1nc2ccccc2nc1N1CCOCC1	?	22.4µM*
COc1ccccc1OCCCSc1nc(-c2ccc(C(C)(C)C)cc2)nc2cc(=O)[nH]n12	0.8%	?
COc1ccccc1C(=O)Oc1c(Sc2ccccc2)c(C)nn1-c1ccccc1	?	44.7µM*
Cc1ccc(NC(=O)/C(C#N)=C\c2ccc(Cl)cc2Cl)cc1C	-9.4%	i
CCOCCCNC(=O)Cn1cc2c(n1)-c1c(oc(C(=O)N3CCCC3)c1C)CC2	?	79.4µM*
